# Shown are actives, neighbours in structure and some others; about 4.3% of the full set was active somewhere.
# BoNT-F LC inh = BoNT/F light chain protease inhibitors, primary screen, biochemical, flow cytometry, MLPCN library. Multiplex microsphere protease cleavage assay. inhibition, % at 10 µM. AID 588497, 2011. Botulinum neurotoxin type F light chain protease (Clostridium botulinum). 360,000 compounds, 0.22% hits; in the data active = inhibition above about 35%, passing the limit was not always enough; inconclusive = no clear call, values can overlap the other calls; note: plate controls were buffer without enzyme for full effect and enzyme alone for no effect
# PfHsp40 yeast = rescue of yeast from PfHsp40 toxicity, primary screen, S. cerevisiae, ATP luminescence; S. cerevisiae expressing PfHsp40, growth rescue; 340,000 compounds, 0.68% hits; growth rescue, % at 12.5 µM; in the data active = growth rescue above about 28%, passing the limit was not always enough; inconclusive = no clear call, values can overlap the other calls;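 note: yeast W303a lacking pdr1 and pdr3 grown in galactose medium; growth measured after three days at 30 °C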
# Bead autofluor = counter-screen for toxin protease inhibitors: compound fluorescence | fluorescence intensity (concentration not given with the values) | compound autofluorescence counterscreen, microsphere flow cytometry; active compounds read high | 360,000 compounds, 3.1% hits; in the data active = fluorescence intensity above about 16000; inconclusive = no clear call, values can overlap the other calls
# Anthrax LF prot = Bacillus anthracis LF protease inhibitors, primary screen, biochemical, multiplex microsphere, MLPCN library. inhibition, % at 10 µM. multiplex microsphere protease cleavage assay. 360,000 compounds, 0.12% hits; note: plate controls were buffer without enzyme for full effect and enzyme alone for no effect
# BoNT-A LC inh2 = BoNT/A light chain protease inhibitors, primary screen, biochemical, flow cytometry, MLPCN library | Botulinum neurotoxin type A light chain protease (Clostridium botulinum A str. ATCC 3502) | multiplex microsphere protease substrate cleavage | inhibition, % at 10 µM | 360,000 compounds, 0.17% hits | AID 588499, 2011; note: plate controls were buffer without enzyme for full effect and enzyme alone for no effect
# MazF activator = activators of E. coli MazEF toxin-antitoxin RNase, primary screen, biochemical, fluorescence, uHTS; Endoribonuclease toxin MazF (Escherichia coli (strain K12)), P0AE70; FAM/BHQ RNA-DNA oligo cleavage fluorescence, 5 h; activation, % at 20 µM; 350,000 compounds, 0.32% hits; in the data active = activation above about 50%
# * marks the source's active call; other numbers are inactive results; ? = inconclusive; . = not tested or not shown. Cut-off read from the data, not from the text of the source, unless noted: active = inhibition above about 30%; inconclusive = no clear call, values can overlap the other calls; inactive = below that.
SMILES,BoNT-F LC inh,PfHsp40 yeast,Bead autofluor,Anthrax LF prot,BoNT-A LC inh2,MazF activator
CCOC(=O)c1cn(CC)c2cc3c(cc2c1=O)OCO3,-6.7,0.7,3810,-9.5,-0.5,3.5
O=C(NCCO)/C(=C\c1ccco1)NC(=O)c1cccs1,4.8,-0.9,3989,-7.3,1.0,-30.5
Cc1cc(SCC(=O)N/N=C/c2cccnc2)nc2c(C)cccc12,-1.2,-0.5,4328,-3.8,0.1,-30.9
CC(=O)NCc1nc2ccccc2n1Cc1ccccc1C,-11.2,0.0,5297,-5.0,-0.5,0.8
COc1ccccc1CNc1nc(Oc2cccc(F)c2)c2sccc2n1,-13.9,.,2828,-2.9,0.0,.
O=C(NCCc1ccc(OC(F)F)cc1)C1CC(=O)N(c2ccc3c(c2)OCCO3)C1 (stereo unspecified),-9.2,-2.2,4943,-0.2,2.0,-9.0
COc1cc2c(cc1NC(=O)C(C)N1CCN(S(=O)(=O)c3ccccc3[N+](=O)[O-])CC1)oc1ccccc12 (stereo unspecified),2.7,-0.9,16091,-0.3,1.4,1.2
Cc1ccc2nc(SCC(=O)NCc3ccccc3)nc(=O)n2c1,2.0,0.2,6468,2.7,-0.4,-27.9
Cc1cc(-c2nnc(-c3cccc(Cl)c3)o2)no1,?,0.1,3635,10.2,-0.3,-1.1
c1ccc2[nH]c(CN3CCCCCC3)nc2c1,-1.7,-0.9,20479*,0.2,1.3,3.4
C=CCc1ccccc1OCC(O)CN1CCN(c2ccc(OC)cc2)CC1 (stereo unspecified),-7.3,0.6,23665*,-5.1,?,-0.9
CC1CCCCN1CCNC(=O)C1CCN(S(=O)(=O)c2cccc3cccnc23)CC1 (stereo unspecified),-10.7,-1.9,17441*,-3.2,-4.3,-20.4
O=C(Cn1cc(C(=O)C(=O)N2CCOCC2)c2ccccc21)Nc1cccc(C(F)(F)F)c1,2.8,.,3801,4.1,0.2,8.4
CCOC(=O)c1nnn(-c2nc(OC)nc(N3CCCC3)n2)c1-c1ccccc1,22.2,-1.1,3404,-0.8,-0.9,7.6
Cc1ccc(C)n1-c1ccc(C(=O)N2CCOCC2)cc1,-0.7,0.9,22385*,-0.7,?,-12.0
CN(C)c1nc2ncn(Cc3ccccc3)c2c(=O)[nH]1,-5.6,0.6,5699,-5.5,-0.3,-24.5
Cn1c(O)c(/C=N/N2CCOCC2)c(=O)n(C)c1=S,?,-1.4,5094,-18.9,?,3.3
CC(=O)Nc1ccc(Nc2cc(C(C)C)nc3c(-c4ccccc4)c(C)nn23)cc1,-13.7,97.0*,4636,-6.5,-0.7,-12.2
COc1ccc(OC)c(N(CC(=O)N2CCC(C)CC2)S(=O)(=O)c2ccc(OC)c(OC)c2)c1,-6.5,2.9,?,-38.5,-0.5,5.3
C/C=C/C(=O)OCC(=O)Nc1cc([N+](=O)[O-])ccc1Cl,-2.1,-0.2,2100,-1.6,-0.3,0.5
O=C(NCc1ccc(OC(F)(F)F)cc1)c1cc(-c2ccccc2)nn1CC1CC(c2cccnc2)=NO1 (stereo unspecified),1.1,65.0*,2926,-6.4,-0.7,5.4
Cc1cc(C)cc(NC(=O)C2CCCN(c3nc(C)cc(C)n3)C2)c1 (stereo unspecified),-2.8,-0.2,22398*,-8.8,-1.0,-14.8
Cc1ccc(NC(=O)C2CCN(C(=O)NC3CCCCC3)CC2)cc1Cl,-5.8,4.0,3829,-3.5,-0.4,0.3
COc1ccccc1Oc1ccc(S(=O)(=O)NCc2ccccn2)cc1,1.0,1.8,23518*,0.9,-0.8,-1.7
O=C(N/N=C/c1ccc([N+](=O)[O-])o1)c1ccccc1NS(=O)(=O)c1cccs1,-13.7,1.1,?,-11.0,-1.8,-14.6
SMILES,BoNT-F LC inh,PfHsp40 yeast,Bead autofluor,Anthrax LF prot,BoNT-A LC inh2,MazF activator
CSCC[C@H](NC(=O)OC(C)(C)C)C(=O)N1CCC(C(=O)N[C@@H](C)C(=O)O)CC1,0.3,3.6,20586*,0.4,?,-1.7
COc1ccc(CNC(=O)c2cc3c(=O)n4ccccc4nc3n(Cc3cccnc3)c2=N)cc1,1.9,0.2,8731,3.7,4.1,556.7*
Cc1ccc(S(=O)(=O)N2CCC(C(=O)Nc3ccc(S(=O)(=O)N4CCCC4)cc3)CC2)cc1C,-14.5,0.3,?,0.6,0.2,4.6
Cc1ccc(S(=O)(=O)NC(=O)C2(C)CCN2C(=O)Cc2cc(F)ccc2F)nc1 (stereo unspecified),-1.7,.,3761,4.7,-0.4,.
CCCCCCCCOc1ccc(C2CC(=O)NC2=O)cc1 (stereo unspecified),-23.4,65.6*,4139,8.9,-8.0,3.2
COc1cc(OC)c(NC(=S)Nc2cc(Cl)cc(Cl)c2)cc1Cl,0.0,1.1,2685,-1.5,-0.6,59.7*
O=C(c1ccncc1)N1CCN(S(=O)(=O)c2cccc(F)c2)CC1,-3.5,1.3,5073,1.1,1.8,2.1
COc1ccc(NC(=O)N(C)C[C@H]2Oc3c(NC(=O)C4CCCCC4)cccc3C(=O)N([C@H](C)CO)C[C@@H]2C)cc1,-3.5,-1.9,3380,-11.0,0.1,6.3
Cc1ccc(CN2CCN(C(=O)C3CCC3)CC2)cc1,-2.9,-0.2,22954*,-9.3,0.6,9.9
CNC(=O)C12CCC(C)(c3nc4cc(C)c(C)cc4nc31)C2(C)C (stereo unspecified),-0.1,-0.7,23268*,2.1,1.6,10.7
O=C(NCCCN1CCCC1=O)c1ccc2c(c1)OCO2,1.0,-0.5,20949*,1.2,?,-12.0
CCOC(=O)c1cccc(NS(=O)(=O)c2c(C)[nH]c(=O)[nH]c2=O)c1,0.7,0.4,19045*,-9.9,1.4,-1.6
Cc1ccc(NC(=O)N2CCN(C/C=C/c3ccccc3)CC2)cc1,-7.9,-1.6,3010,-1.0,-1.7,3.2
O=C(CCNC(=O)C1CCN(S(=O)(=O)c2ccccc2)CC1)NCc1ccc(Cl)c(Cl)c1,19.6,0.7,5374,9.1,4.7,1.6
O=S(=O)(c1ccc(Cl)cc1)N1CCC2(CC1)OCCN2S(=O)(=O)c1cccs1,.,54.5*,.,.,.,-1.7
O=CNCCCc1nc2ccccc2n1Cc1ccccc1,0.8,-1.5,16906*,-2.6,-0.7,-0.7
CCN(CC)S(=O)(=O)c1cccc(C(=O)NCCCn2ccnc2)c1,3.0,0.0,3289,-6.9,0.4,-0.5
COC(=O)C1=CN(c2cccc(C)c2)C=C(C(=O)OC)C1c1cc(OC)c(O)c([N+](=O)[O-])c1,1.8,0.2,22321*,-0.2,1.6,2.0
CCOc1cc(C(=O)NCc2ccncc2)cc(OCC)c1OCC,-2.3,-1.9,19468*,-1.7,0.6,-1.6
Cc1cccc(-n2nc(C)cc2N)c1,-14.6,-0.9,8390,-2.2,-0.4,3.6
CCN(CC(=O)NC1CCS(=O)(=O)C1)S(=O)(=O)c1cc(C)ccc1C (stereo unspecified),.,-0.6,.,.,.,2.0
CCOc1ccc(Nc2nc3c(c(=O)[nH]2)CCC3)cc1,4.5,0.7,16524*,0.0,0.4,-1.8
COc1cc2c(cc1NC(=O)C(C)OC(=O)c1ccc(S(=O)(=O)Nc3ccccc3Cl)cc1)oc1ccccc12 (stereo unspecified),4.1,-0.3,2574,1.9,0.9,-11.6
